# Data as given in PubChem BioAssay (Tox21).
# Records with an inconclusive call do not appear. Active and inactive are the calls of the source. Calls follow the shape of the dose curve; as a rule, active = well fitted activation curve with a large enough effect in the signal ratio in the repeat runs, with a control signal flat (not every such curve was filed as active); inconclusive = weak or mixed curves; inactive = flat fitted curve, though single readings scatter; the % refers to the signal ratio.
# Test: qHTS assay for small molecule activators of the heat shock response signaling pathway (AID 743210)
# Conditions: HeLa HSE-bla reporter, beta-lactamase ratio, 5 h; series mostly up to 62.6 µM; activation: at the top concentration
# Description: U.S. Tox21 Program National Center for Advancing Translational Sciences [NCATS] NIH Chemical Genomics Center [NCGC] U.S. Environmental Protection Agency [EPA] National Institutes of Environmental Health Sciences [NIEHS] National Toxicology Program [NTP] U.S. Food and Drug Administration [FDA] Tox21 Assay Overview: Various chemicals, environmental and physiological stress conditions may lead to the activation of heat shock response/ unfolded protein response (HSR/UPR). There are three heat shock transcription factors (HSFs) (HSF-1, -2, and -4) mediating transcriptional regulation of the human HSR. To identify the compounds that activate HSR signaling, HSE-bla HeLa cell line (Invitrogen, Carlsbad, CA, USA) containing a beta-lactamase reporter gene under the control of the heat shock response elements was used to screen the Tox21 10K compound library.
# Tox21 Assay Protocol Summary: The CellSensor HSE-bla HeLa cells (Invitrogen, Carlsbad, CA, USA) were dispensed at 1500 cells/6uL/well into 1536-well black wall/clear bottom plates using a Multidrop combi (Thermo Fisher Scientific, Waltham, MA) dispenser. After the assay plates were incubated at 37 C and 5% CO2 overnight, 23 nL of compounds dissolved in DMSO, positive controls or DMSO only was transferred to the assay plate by a Pintool station (Kalypsys, San Diego, CA). The plates were incubated at 37 C for 5 h. After 1 uL of LiveBLAzerTM B/G FRET substrate was added using a Flying Reagent Dispenser (Beckman Coulter, Indianapolis, IN, USA), the plates were incubated at room temperature for 2.5 h, and fluorescence intensity was measured by an Envision plate reader (PerkinElmer, Shelton, CT).
# % is scaled to controls: 0 for no effect and ±100 for the full control effect.
SMILES,outcome,activation
C#C[C@]1(O)CC[C@H]2[C@@H]3CCc4cc(O)ccc4[C@H]3CC[C@@]21C,inactive,
CN(C)Cc1cc(CN(C)C)c(O)c(CN(C)C)c1,,-1.08% (inactive)
Cc1cccc(Nc2cc(Cl)nc(SCC(=O)O)n2)c1C,inactive,
NC(=O)c1ccc([N+](=O)[O-])cc1Cl,inactive,
CCN1CCCC1=O,inactive,
COC1=CC(=O)C[C@@H](C)[C@]12Oc1c(Cl)c(OC)cc(OC)c1C2=O,inactive,
CCCCCCCC(=O)OCC(O)CO (stereo not given),inactive,
C=CC(=O)NC(C)(C)CS(=O)(=O)O,inactive,
NC(=O)N/N=C/c1ccc([N+](=O)[O-])o1,inactive,
COc1cc(O)c(C(=O)c2ccccc2)cc1S(=O)(=O)O,inactive,
COc1ccc(O)cc1,inactive,
O=C(O)Cc1cccc2ccccc12,inactive,
C[C@]12C=CC(=O)C=C1CC[C@@H]1[C@@H]2C(=O)C[C@@]2(C)[C@H]1CC[C@]2(O)C(=O)CO,inactive,
O=C1CCCCCN1,inactive,
CC(O)COc1ccccc1 (stereo not given),inactive,
O=C1OC(c2ccc(O)cc2)(c2ccc(O)cc2)c2ccccc21,inactive,
CO[C@H]1C=CO[C@@]2(C)Oc3c(C)c(O)c4c(O)c(c(/C=N/N5CCN(C)CC5)c(O)c4c3C2=O)NC(=O)/C(C)=C\C=C[C@H](C)[C@H](O)[C@@H](C)[C@@H](O)[C@@H](C)[C@H](OC(C)=O)[C@@H]1C,inactive,
CCN(CC)CCOC(=O)c1ccc(N)cc1,,-0.86% (inactive)
Cc1cnc(NC(=O)C2=C(O)c3ccccc3S(=O)(=O)N2C)s1,inactive,
C=C(C)C(N)=O,inactive,

SMILES,outcome,activation
C/C=C/c1ccc(O)c(OC)c1,inactive,
COC(=O)c1ccc(C=O)cc1,inactive,
Nc1ccc(N=Nc2ccccc2)c(N)n1,,-2.07% (inactive)
C=C(C)OC(C)=O,inactive,
CCCCNC(=O)NS(=O)(=O)c1ccc(N)cc1,inactive,
COCCOCCOC,inactive,
CCc1cc(C(N)=S)ccn1,inactive,
C[C@]12CC[C@@H]3c4ccc(O)cc4CC[C@H]3[C@@H]1CCC2=O,inactive,
CCCCCCCCOc1ccc(C(=O)c2ccccc2)c(O)c1,inactive,
Oc1cccc(O)c1,inactive,
C[C@]12C[C@H](O)[C@H]3[C@@H](CCC4=CC(=O)CC[C@@]43C)[C@@H]1CC[C@@H]2C(=O)CO,inactive,
C1CNCCN1,inactive,
Nc1cccc(N)c1,inactive,
CCCCCCCCCCCCCCCCCC(=O)OCC(O)CO (stereo not given),inactive,
NC(=O)N1c2ccccc2C=Cc2ccccc21,inactive,
NC(=O)OCC(COC(N)=O)c1ccccc1,inactive,
NC(N)=NC(N)=NCCc1ccccc1,inactive,
COc1ccccc1NC(=O)CC(C)=O,inactive,
OC[C@@H](O)[C@@H](O)[C@H](O)[C@H](O)CO,inactive,
CC(C)Cc1ccc(C(C)C(=O)O)cc1 (stereo not given),inactive,
